Data from the supplement of paper PMC10338343.
± gives the standard deviation.

Key:
[1] = tested on: MILI (PIWIL2) piRISC loaded with L1MC piRNA (26 nt); experiment: pre-steady-state target cleavage rate (min^-1); guide: L1MC piRNA 5'p-UAACUAAAUACUAUGCAAGCUGUAGG; higher = faster piRNA-guided slicing of the target;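 also: 1 nM active piRISC with 0.1 nM target library at 33 °C single turnover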
Outline: (§1)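 Three pooled Cleave-'n-Seq trials supplied the data, with k3 capped at 0.0001 min^-1. In each, […] transcribed, DNA-blocked target RNA library and 1 nM active affinity-purified piRISC with one synthetic guide reacted in HEPES–potassium acetate buffer at 33 °C for 0–8 or 0–960 min, with or without 500 nM GTSF1 partner protein. Uncleaved targets were sequenced and normalised to depth and to weakly complementary targets. A burst-and-steady-state fit provided the pre-steady-state cleavage rate.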

[2] = tested on: EfPiwi piRISC loaded with L1MC piRNA (26 nt); experiment: pre-steady-state target cleavage rate (min^-1); auxiliary factor: 500 nM Ephydatia muelleri Gtsf1; guide: L1MC piRNA 5'p-UAACUAAAUACUAUGCAAGCUGUAGG; MIWI and MILI are mouse PIWI proteins and EfPiwi is from a freshwater sponge; tags in brackets are library labels; higher = faster piRNA-guided slicing of the target
Outline: as §1

[3] = auxiliary factor: 500 nM mouse GTSF1
[4] = auxiliary factor: none (no GTSF1)

Sequence	pre-steady-state target cleavage rate [1, 3]	pre-steady-state target cleavage rate [1, 4]	pre-steady-state target cleavage rate [2]
UCCUGGAUGAGCUUCGCAUAGUAUUUAGUUA	0.258 ± 0.02	0.00539 ± 0.0022	0.0219 ± 0.0059
UCCUGGAUGUGCUUGCAUAGUACUUUAGUUA	0.0231 ± 0.0092	0.00627 ± 0.0028	0.0126 ± 0.0061
UCCUCCUACAGCUUGCUUAGUAUUUACUUA	0.179 ± 0.02	0.00341 ± 0.0022	0.00381 ± 0.003
UCCUUCUACAGCUUGCAUAGUAUUUAGUUA	0.3 ± 0.015	0.0105 ± 0.0029	0.119 ± 0.035
UCCUGGAUCUCGUUGCAUAGUAUUUAGUUA	0.198 ± 0.019	0.00544 ± 0.0024	0.0466 ± 0.011
UCCUGGAUGAGCUGUGCAUAGUAUUUAGUUA	0.191 ± 0.013	0.0151 ± 0.0044	0.0255 ± 0.0063
UCCUGCUUCAGCUUGCAUAGUAAUUAGUUA	0.253 ± 0.022	0.00622 ± 0.0021	0.00863 ± 0.003
UCCUGGAUCUGCUUGCAUAGUUUUUAGUUA	0.0213 ± 0.0057	0.00511 ± 0.002	0.00787 ± 0.0041
UCCUCCUACAGCUUGCAUAGUAUUUUCUAA	0.143 ± 0.028	0.00357 ± 0.0031	0.00565 ± 0.0036
UCCUGGUACACCAUGCAUAGUAUUUAGUUA	0.176 ± 0.033	0.0052 ± 0.0033	0.00335 ± 0.0031
UCCUGGAUCAGCUUGCAUAGUAUUUACAAA	0.105 ± 0.021	0.00255 ± 0.0024	0.00404 ± 0.002
UCCUCCUACAGCAUGCAUUGUAUUUAGUUA	0.217 ± 0.015	0.0102 ± 0.0027	0.0134 ± 0.0043
UCCUGGAACAGCUUGCAUAGUAGUUAGUUA	0.138 ± 0.018	0.00378 ± 0.0026	0.00926 ± 0.0027
UCCUGGAUGUCCUUGCAUAGUAUUUAGUUA [g2:g19:cont:t1A]	0.119 ± 0.018	0.00813 ± 0.0021	0.00824 ± 0.003
UCCUGGAUCGCUUGCAUAGUAUUUAGUUA	0.29 ± 0.012	0.00599 ± 0.0021	0.065 ± 0.011
UCCUGGAUGUCCUUGCAUAGUAUUUAUUUA	0.0674 ± 0.018	0.00292 ± 0.0029	0.00464 ± 0.0036
UCCUGCUACAGCUUGCUUAGUAUAUAGUUA	0.206 ± 0.028	0.00313 ± 0.0023	0.0125 ± 0.0047
UCCUGGAACAGCAUGCAUAGUAUUAAGUUA	0.219 ± 0.027	0.00548 ± 0.0019	0.00499 ± 0.0017
UCCUCCUACAGCUUGCUUACUAUUUAGUUA	0.089 ± 0.011	0.00298 ± 0.0026	0.0407 ± 0.015
UCCUGGAACUCCUUGCAUAGUAUUUAGUUA	0.238 ± 0.02	0.00487 ± 0.0017	0.0352 ± 0.009
